Data on 40 compounds can be found in PubChem BioAssay (EPA / NIEHS).

The source made the active and inactive calls. Rule for the calls: active = hit-call score of the fitted dose curve at least 0.9, where 1 is the maximum; inactive = score below 0.9.

Chain of Heat shock factor protein 1 (Homo sapiens) (Q00613 whole entry, looked up): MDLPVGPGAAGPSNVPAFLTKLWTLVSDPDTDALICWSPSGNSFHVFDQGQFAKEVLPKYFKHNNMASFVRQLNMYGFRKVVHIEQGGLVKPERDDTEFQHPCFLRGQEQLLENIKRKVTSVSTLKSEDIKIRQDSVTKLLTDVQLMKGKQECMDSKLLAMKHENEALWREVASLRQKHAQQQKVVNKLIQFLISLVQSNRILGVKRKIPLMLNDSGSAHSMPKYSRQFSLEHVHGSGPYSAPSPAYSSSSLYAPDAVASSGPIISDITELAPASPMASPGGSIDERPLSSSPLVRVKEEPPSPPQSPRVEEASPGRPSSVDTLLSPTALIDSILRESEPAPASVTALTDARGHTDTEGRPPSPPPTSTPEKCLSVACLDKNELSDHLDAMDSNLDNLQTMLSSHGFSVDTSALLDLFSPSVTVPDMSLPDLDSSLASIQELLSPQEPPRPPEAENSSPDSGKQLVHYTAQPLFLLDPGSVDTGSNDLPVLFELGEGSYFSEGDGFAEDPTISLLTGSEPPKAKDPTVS

This test deals with Heat shock factor protein 1 (Homo sapiens) (UniProt Q00613). In words: ATG_HSE_CIS: Attagene CIS-FACTORIAL HepG2 Assay for human Heat Shock Transcription Factor 1 (HSE) (AID 2282953). The following applies: HepG2 HSE cis-reporter, Attagene RNA transcription; actives raise or lower the signal. As to the method:
ATG_CIS is a cell-based, multiplexed-readout assay that uses HepG2, a human liver cell line, with measurements taken at 24 hours after chemical dosing in a 24-well plate.ATG_HSE_CIS is one of 52 assay component(s) measured or calculated from the ATG_CIS assay. It is designed to make measurements of mRNA induction, a form of inducible reporter, as detected with fluorescence intensity signals by Reverse transcription polymerase chain reaction (RT-PCR) and Capillary electrophoresis technology.Data from the assay component ATG_HSE_CIS was analyzed into 1 assay endpoint. This assay endpoint, ATG_HSE_CIS, was analyzed with bidirectional fitting relative to DMSO as the negative control and baseline of activity. Using a type of inducible reporter, measures of mRNA for gain or loss-of-signal activity can be used to understand the reporter gene at the transcription factor-level as they relate to the gene HSF1. Furthermore, this assay endpoint can be referred to as a primary readout, because this assay has produced multiple assay endpoints where this one serves a reporter gene function. To generalize the intended target to other relatable targets, this assay endpoint is annotated to the dna binding intended target family, where the subfamily is heat shock protein.
Human liver HepG2 cells are transiently transfected with multiple reporter transcription units (MRTUs) in 6-well plates using FuGene 6 reagent (Roche; 3 ml FuGene/1 mg DNA). The MRTU constructs are regulated by a cis-regulating element (promoter). […] A major difference between the CIS and TRANS system is that in CIS activities of endogenous TFs are measured, whereas the TRANS assay evaluates changes in activities of exogenous, chimeric NR-Gal4 proteins. […] At the end of 24 hour incubation, total RNA was isolated using TriZol reagent (Invitrogen). The isolated RNA is then reverse-transcribed using oligo(dT) primer and Mo-MLV reverse transcriptase (Invitrogen) with DNAse I (Ambion) treatment for 30 min. The one-tenth of the produced cDNA was amplified by PCR using Taq DNA polymerase (Invitrogen) and two reporter sequence-specific primers. The PCR products were fluorescently labeled by primer extension with 6-arboxyfluorescein (6-FAM) 5'-labeled reporter sequence-specific primer (2 min at 95 C, 20 s at 68 C and 10 min at 72 C) and these products were digested with 5U of HpaI (New England Biolabs) for 2h at 37 C. The fragments were purified using Qiaquick PCR columns (Qiagen), analyzed on an ABI 3130xL genetic analyzer (Applied Biosystems) with peak positions identified by using a set of X-rhodamine (ROX)-labeled MapMarker1000 molecular weight standards (BioVentures). The raw capillary electrophoresis data was processed using Attagraph software (Attagene).
Take `CCCCCCCCO`: the compound was called inactive.
As to `COc1ccc2sc(C(=O)Nc3nnn[nH]3)c(OC(C)C)c2c1`, the result was inactive.
In the case of `Cn1c(=O)c2c(ncn2C)n(C)c1=O`, the compound was classed as inactive.
Same read-out and setting: the same measure for `C=CCCCCCCCCC(=O)O`: “inactive”.
Regarding `CCOC(=O)COc1ccc2c(c1)CC(NCC(O)c1cccc(Cl)c1)CC2` (stereo not given), the AC50 (commonly the concentration giving half of the maximal activity seen) is 45.5 µM (active).
As to `CC(C)=CCCC(C)CCO` (stereo not given), the compound was called inactive.
With `CCCCCCc1ccc(O)cc1O`, the call was inactive.
In the case of `CC[C@H]1CC[C@H](NCc2cc3c(cc2OC)[C@H]2C[C@H]2C(=O)N3C)[C@H](c2ccccc2)N1`, the AC50 was 71.5 µM (active).
For `COc1cccc(-c2ccc(/C=C\CN3CCCCCC3)cc2Cl)c1`, the result was inactive.
`C=CC(=C)CCC=C(C)C`: the outcome was inactive.
Consider `Nc1nc2ncc(CNc3ccc(C(=O)N[C@@H](CCC(=O)O)C(=O)O)cc3)nc2c(=O)[nH]1`, for which the compound was called inactive.
With `Cn1c(=O)cc(Oc2ccc(F)cc2F)c2cnc(NCC(C)(C)O)nc21`, the compound was called inactive.
Take `CC[C@H]1OC(=O)[C@H](C)[C@@H](O[C@H]2C[C@@](C)(OC)[C@@H](O)[C@H](C)O2)[C@H](C)[C@@H](O[C@@H]2O[C@H](C)C[C@H](N(C)C)[C@H]2O)[C@](C)(O)C[C@@H](C)C(=O)[C@H](C)[C@@H](O)[C@]1(C)O`: the call was inactive.
Regarding `O=C1CCCCCN1`, the outcome was inactive.
The same measure, in the same setting: the same measure for `Cc1ccc(C)c(O)c1`: “inactive”; for `CCN(C(=O)c1cc(C)cc(OC[C@H](C)Nc2ccncc2)c1)C(C)C`: “inactive”.
Still for that read-out and setting: the same measure for `O=C1OC(=O)C2C3C=CC(C3)C12` (stereo not given): “inactive”.
On to `CCn1nc(Cc2ccccc2)cc1C1CCN(C[C@H]2C[C@H](N(C)[C@@H](C(=O)O)C(C)C)C[C@@H]2c2cccc(F)c2)CC1`, for which the outcome was inactive.
For the compound `CC1(C)C(=O)N(Br)C(=O)N1Br`, the outcome was inactive.
With `CCCCC(CC)COC(=O)c1ccc(C(=O)OCC(CC)CCCC)cc1` (stereo not given), the outcome was inactive.
As for `O=C(O)CC(O)C(=O)O` (stereo not given), the call was inactive.
Turning to `C1=CCCC=CCCC=CCC1`, the compound was classed as inactive.
`CCNc1ccccc1`: the compound was called inactive.
As to `O=C(O)c1cc(N=Nc2ccc(S(=O)(=O)Nc3ccccn3)cc2)ccc1O`, the outcome was inactive.
As for `CCCN(C1CCN(C(=O)C2CCNCC2)CC1)[C@@H]1CCc2ccc(OC)cc2C1`, the result was inactive.
Turning to `CC(=O)OCCC(C)C`, the outcome was inactive.
Same read-out and setting: the same measure for `CC(=O)OC[C@H]1O[C@@](COC(C)=O)(O[C@H]2O[C@H](COC(C)=O)[C@@H](OC(C)=O)[C@H](OC(C)=O)[C@H]2OC(C)=O)[C@@H](OC(C)=O)[C@@H]1OC(C)=O`: “inactive”.
As for `CCOC(=O)c1ccc(C2CCC(NC[C@H](O)COc3ccc(O)c(NS(C)(=O)=O)c3)CC2)cc1` (stereo not given in full), the AC50 was 61.8 µM (active).
`Fc1ccccc1[C@@H](F)COC1CCC(Nc2ncnc3[nH]ncc23)CC1` (stereo not given in full): the half-maximal activity concentration (AC50) is 157 µM (active).
As for `CCCCCCCCCCCCCCCO`, the outcome was inactive.
On to `O=c1[nH]c2ccc(S(=O)CCN3CCC(Cc4ccc(F)cc4)CC3)cc2o1` (stereo not given), for which the result was inactive.
On the same count and under the same terms, the value for `O=C1CCC(N2C(=O)c3ccccc3C2=O)C(=O)N1` (stereo not given) was “inactive”.
`CC(C)c1cccc(C(C)C)c1N1C(=O)c2ccc(O)cc2C1=O`: the AC50 was 68.4 µM (active).
`CC(C)CCCCCCCOC(=O)CCCCC(=O)OCCCCCCCC(C)C`: the call was inactive.
In the case of `NC(=O)NO`, the compound was called inactive.
With `CCc1cc(SCc2sc(-c3ccc(C(F)(F)F)cc3)nc2CN2CCN(c3ccc(OC)cc3)CC2)ccc1OCC(=O)O`, the AC50 is 18.1 µM (active).
Regarding `COC(=O)c1c(Cl)c(Cl)c(C(=O)OC)c(Cl)c1Cl`, the result was inactive.
On to `Cc1[nH]cnc1C[C@H]1CCc2c(C)c3ccccc3n2C1=O`, for which the AC50 was 46.5 µM (active).
Turning to `CCCCCCCCCCCCc1ccccc1`, the compound was classed as inactive.
For `Cc1ccc(S(=O)(=O)O)cc1C`, the result was inactive.
